USP28 block = inhibitors of human USP28 deubiquitinase; purified USP28, Ub-rhodamine cleavage fluorescence, 30 min; AID 1645857, 2021; 3% of 47,000 active; Ubiquitin carboxyl-terminal hydrolase 28 (Homo sapiens), Q96RU2; inhibition, % at 25 µM
USP10 inh = inhibitors of human USP10 deubiquitinase; purified USP10, Ub-rhodamine fluorescence, 60 min; inhibition, % at 20 µM; 1.1% of 47,000 active; AID 1645856, 2021
USP8 block = inhibitors of human USP8 deubiquitinase; purified USP8, Ub-rhodamine cleavage fluorescence, 30 min; 4.2% of 47,000 active; Ubiquitin carboxyl-terminal hydrolase 8 (Homo sapiens), P40818; inhibition, % at 20 µM
USP17 inh = inhibitors of human USP17 deubiquitinase. purified USP17, Ub-rhodamine cleavage fluorescence, 3 h. inhibition, % at 50 µM. 6.5% of 47,000 active. AID 1645855, 2021
USP30 inh = inhibitors of human USP30 deubiquitinase | Ubiquitin carboxyl-terminal hydrolase 30 (Homo sapiens), Q70CQ3 | purified USP30, Ub-rhodamine cleavage fluorescence | inhibition, % at 25 µM | 5.3% of 47,000 active
* = called active by the depositor; i = inactive; x = not tested or not shown. The list is not random: actives were taken first. Their share in the collection is about 13%. Cut-off read from the data, not from the text of the source: active = inhibition above about 30%; inactive = the rest.

SMILES	USP28 block	USP10 inh	USP8 block	USP17 inh	USP30 inh
CN1CC[C@@H]2[C@H]1C(=O)NC[C@H](CCC(=O)NCc1ccccc1)N2C	15.3	-0.4	1.0	-43.1	2.3
Cc1ccc(-n2nnc(C(=O)Nc3ccccc3O)n2)cc1	-170.2	-2.0	-38.8	-63.5	-176.1
Nc1ccc(Oc2cccnc2)nc1	-251.0	-5.5	-18.4	-204.4	i
CNC(=O)c1nc(C(=O)NC2CCCCC2)cs1	-3.7	2.3	-0.4	-1.5	2.2
Cc1ccc(-c2cc(N3CCN(S(C)(=O)=O)CC3)ncn2)cc1	19.3	0.3	2.0	47.3*	47.0*
Cc1ccc(-c2cc(C(=O)Nc3ccc(S(N)(=O)=O)cc3)[nH]n2)c(O)c1	47.9*	15.9	-0.3	38.9*	32.4*
Cc1ncc(-c2ccccn2)c(C2CCC(CNC(=O)CCCc3ccncc3)CC2)n1 (stereo not drawn)	-3.9	-0.7	2.2	0.1	-0.1
COc1cc(O)cc2c1C(=O)OC(C)CCCCCCC2 (stereo not drawn)	23.8	38.0*	9.4	39.8*	37.5*
COc1cccc(Cn2nc3n(CC(C)C)c(=O)c4ccc(C(=O)NCC(C)C)cc4n3c2=O)c1	29.2	8.4	8.7	39.3*	64.9*
Cc1sc(NC(=O)C2CCCC2)nc1-c1ccc2c(c1)CCN2C(=O)C1CCCCC1	22.1	5.7	11.5	11.0	22.1
Cc1cc(-n2ccnc(NCC(C)c3ccccc3)c2=O)ccc1Br (stereo not drawn)	-12.5	-4.2	-26.7	-40.4	-67.0
CC(C)Nc1ncnc2c1c(C(=O)N1CCN(C)CC1)c1ccccn12	-182.1	0.0	-99.2	-157.0	i
COc1ccc(OC)c(Nc2nc(-c3ccc(Cl)cc3)c(C)s2)c1	11.1	7.7	42.1*	5.1	10.0
COc1ccc(CCC(=O)Nc2ccc3c(c2)Sc2ncccc2C(=O)N3C)cc1	54.6*	-11.8	-17.0	-7.5	-69.8
COc1cccc(CNC(=O)c2ccc3c(c2)NC(=O)C2CCCN32)c1OC (stereo not drawn)	-10.3	-3.2	70.3*	54.1*	-32.0
Cc1ccc2[nH]cc(S(=O)(=O)c3cc(Cl)cc(Cl)c3)c(=O)c2c1	-3.0	7.6	13.2	47.8*	-33.3
Nc1cc(C2CCN(S(=O)(=O)c3ccccc3F)CC2)no1	7.2	2.4	20.0	13.6	25.5
COc1ccc(CNCc2cc3c(C)nn(-c4ccccc4)c3[nH]c2=O)cc1	11.2	4.1	64.5*	x	-17.4
Cc1c(C)c2ccc(OCC(=O)NCc3ccccn3)c(C)c2oc1=O	15.5	2.0	2.2	39.9*	46.0*
Cc1ccc(C)c(Cn2c(=O)n(Cc3ccc(C(=O)NC4CCCC4)cc3)c(=O)c3ccccc32)c1	4.8	4.7	8.1	17.5	23.4
Cc1cc(C)nc(SCC(=O)N(Cc2ccco2)C2(C(=O)Nc3c(C)cccc3C)CCCCC2)n1	27.0	15.5	29.6	57.8*	40.3*
COC(=O)c1ccccc1NC(=O)C(C)n1nc(-c2ccccc2)c2cc(Cl)ccc21 (stereo not drawn)	-13.6	2.8	-0.4	-2.9	-24.7
Cc1cc(C)n(CCN2CCCN(S(=O)(=O)c3c(F)cccc3F)CC2)n1	-8.3	0.4	-45.5	-28.8	-4.6
CCn1cc2c(n1)c(=O)n(Cc1ccccc1)c(=O)n2CC(=O)Nc1ccc(OC)cc1	2.5	47.0*	68.3*	80.4*	39.0*
Cc1ccc(S(=O)(=O)CC(=O)Nc2ccc(-c3nc4ccccc4s3)c(O)c2)cc1	0.0	27.0	80.0*	-23.1	-57.6
SMILES	USP28 block	USP10 inh	USP8 block	USP17 inh	USP30 inh
Cn1cnc(CNC(=O)N[C@H]2C[C@H]3CN(Cc4ccccc4)Cc4ccccc4CN3C2)c1	-44.3	-2.3	-16.2	-43.8	-162.3
COc1ccc(CCNC(=O)c2ccc3c(=O)n(-c4ccccc4OC)cnc3c2)cc1	26.2	2.5	-10.4	-27.1	-16.3
CCCCCC(=O)N1c2ccccc2NC2=C(C(=O)CC(c3ccco3)C2)C1c1cc(OC)c(OC)c(OC)c1 (stereo not drawn)	0.5	5.2	25.1	34.3*	-40.2
O=C(COC(=O)c1ccccc1OCc1ccccc1)Nc1cccc2ccccc12	30.3*	6.1	27.5	22.7	48.7*
CCN1CCn2c(-c3cnn(C)c3)cnc2C12CCN(C(=O)c1ccccc1)CC2	-14.7	0.8	-194.1	-36.6	-21.2
Cc1nc(C2CCCCN2Cc2ccncc2)nc2c1CCC(=O)N2Cc1ccccn1 (stereo not drawn)	-2.7	-5.3	13.5	3.1	-4.6
CCn1nc(C)c(S(=O)(=O)N2CCN(C(=O)Cc3ccccc3C)CC2)c1C	-8.8	0.0	1.0	0.7	7.6
Cc1ccc(S(=O)(=O)N(C)C2CCS(=O)(=O)C2)cc1C (stereo not drawn)	10.4	0.7	15.9	12.3	6.3
COc1cccc(-n2cc(-c3nc(-c4cccnc4)no3)c3ccccc3c2=O)c1	15.5	2.2	22.7	27.8	31.2*
COCCN1CCC2(CCN(C(=O)c3cnccn3)CC2)C1=O	-25.0	0.9	-122.3	-35.7	-11.5
O=C(c1c2c(-c3ccncc3)ncnc2n2ccccc12)N1CCOCC1	-25.3	-2.3	33.0*	0.9	-76.6
CC(C(=O)NCc1ccc2c(c1)OCO2)n1nc(-c2ccccc2)c2cc(Cl)ccc21 (stereo not drawn)	15.5	0.0	1.9	34.7*	25.5
O=C(NCc1ccco1)c1ccc2c(=O)n(Cc3ccco3)c(=O)[nH]c2c1	19.6	2.1	0.8	40.2*	-22.3
O=C(Nc1ccc(N2CCOCC2)cc1)c1cc(=O)[nH]c2ccccc12	9.4	8.0	24.1	59.7*	8.6
O=C(Cn1c(=O)c2ccccc2n(CC(=O)Nc2cccc(F)c2)c1=O)NCCc1ccccc1	19.8	30.1*	-38.6	28.7	37.6*
Cc1[nH]n2c(=O)c(Cl)c(-c3ccccc3)nc2c1-c1ccccc1	13.8	33.2*	-218.6	4.7	11.0
COc1ccc([N+](=O)[O-])cc1NC(=O)COC(=O)C1CCCN1S(=O)(=O)c1ccc(Cl)cc1 (stereo not drawn)	3.9	6.2	-18.9	0.2	34.6*
CC(C(=O)NCc1ccc2c(c1)OCO2)N1CCN(c2ccc(O)cc2)CC1 (stereo not drawn)	29.5	7.7	59.6*	73.3*	22.6
Cc1sc2nc(C)n(C3CCN(CC(=O)NCC4CC4)CC3)c(=O)c2c1C	-12.9	-2.7	-12.0	-3.7	-1.4
CCCn1c(=O)c(-c2ccc(C(=O)NCc3ccc(OC)cc3)cc2)nc2cccnc21	13.1	33.3*	64.9*	87.3*	31.6*
CC(=O)c1ccc(NC(=O)C2CCN(c3cncnc3N3CCCC3)CC2)cc1	88.6*	0.7	-3.3	-14.4	-11.5
O=C1CC(c2ccccc2O)Oc2ccccc21 (stereo not drawn)	5.3	5.1	0.7	-18.6	-25.7
O=C(NC1CCCCC1)C(c1ccc(O)cc1)N(C(=O)c1cnccn1)c1ccc(F)cc1 (stereo not drawn)	0.6	-0.2	14.7	0.1	-1.4
CC(=O)c1ccc(N2CCN(C(=O)Cn3c(=O)[nH]c4ccccc4c3=O)CC2)cc1	x	2.1	1.7	42.4*	x
FC(F)(F)c1cnc(/C=C/Nc2ccccc2Oc2ccccc2)c(Cl)c1	-8.5	8.2	16.9	-0.6	-15.6
Cc1cccc(NC(=O)Cn2cc(C(=O)N3CCOCC3)c(=O)c3ccc(C)nc32)c1	-17.0	-8.8	34.5*	-2.8	-79.4
O=C(CN1C(=O)COc2ccc(Cl)cc21)Nc1cccc2ncccc12	-5.1	-5.7	72.9*	60.0*	-113.9
